# Inconclusive results are not listed. Calls of active or inactive are those of the source. No cut-off is given here; in the data, nearly all actives have AC50 up to about 27 µM.
# Experiment: viability loss in pontine glioma line – cell-based, JHH-DIPG-1, MIPE4.0, CellTiter-Glo, qHTS, dose response (AID 1347062);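 for AC50: cells exposed to compound for two days before readout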
# Settings: JHH-DIPG-1 viability, CellTiter-Glo ATP luminescence
SMILES,outcome,AC50
CN(N=O)C(=O)N[C@H]1C(O)OC(CO)[C@@H](O)[C@@H]1O (stereo not given in full),inactive,–
O=C(O)c1cc(O)c2c(c1)C(=O)c1cccc(O)c1C2=O,inactive,–
Cc1nc2c([nH]1)CCN(C(=O)c1ccc(NC(=O)c3ccccc3-c3ccccc3)cc1)c1ccccc1-2,inactive,–
C=C1/C(=C\C=C2/CCC[C@]3(C)[C@@H]([C@H](C)/C=C/[C@H](C)C(C)C)CC[C@@H]23)C[C@@H](O)C[C@@H]1O,–,418 nM (active)
CCC(CC)[C@H](NC(C)=O)[C@@H]1[C@H](O)[C@@H](C(=O)O)C[C@H]1N=C(N)N,inactive,–
CN(C)c1nc(Cc2ccc(NC(=O)c3ccc(C(F)(F)F)cc3)cc2)nc(N(C)C)c1CC(=O)O,inactive,–
Nc1ccn([C@H]2CS[C@@H](CO)O2)c(=O)n1,inactive,–
C1=C/COCc2cc(ccc2OCCN2CCCC2)Nc2nccc(n2)-c2cccc(c2)OCC/1,–,4180 nM (active)
COc1ccc(CC2SC(=O)NC2=O)cc1C(=O)NCc1ccc(C(F)(F)F)cc1 (stereo not given),inactive,–
Cc1cc(-c2nnc3n2CCCCC3)c(C)n1-c1ccccc1,inactive,–
CN1[C@@H]2CC(OC(=O)[C@@H](CO)c3ccccc3)C[C@H]1[C@H]1O[C@H]12 (stereo not given in full),inactive,–
CC(C)C(=O)Oc1ccc(CO)cc1[C@H](CCN(C(C)C)C(C)C)c1ccccc1,inactive,–
C/C(=C\C(=O)Nc1ccccc1C(=O)O)c1ccc2ccccc2c1,inactive,–
CCC[C@H]1C[C@H](C(=O)N[C@@H]([C@@H]2O[C@@H](SC)[C@@H](O)[C@@H](O)[C@H]2O)[C@H](C)Cl)N(C)C1,inactive,–
CC[C@H]1OC(=O)[C@H](C)[C@@H](O[C@H]2C[C@@](C)(OC)[C@@H](O)[C@H](C)O2)[C@H](C)[C@@H](O[C@@H]2O[C@@H](C)C[C@H](N(C)C)[C@H]2O)[C@](C)(O)C[C@@H](C)C(=O)[C@H](C)[C@@H](O)[C@]1(C)O,inactive,–
Nc1n[nH]c2nnc(-c3c(-c4ccccc4)nn4ccccc34)cc12,–,20900 nM (active)
O=C(O)C1=NC(C(=O)O)CC(/C=C/N2c3cc(O)c(OC4OC(CO)C(O)C(O)C4O)cc3CC2C(=O)O)=C1 (stereo not given),inactive,–
CN[C@H]1[C@H](O[C@@H]2[C@H](O[C@@H]3[C@@H](O)[C@@H](O)[C@@H](N=C(N)N)[C@@H](O)[C@H]3N=C(N)N)O[C@H](C)[C@@]2(O)C=O)O[C@@H](CO)[C@@H](O)[C@H]1O,inactive,–
CCCCCNC(=O)N1CCC(CN(Cc2ccc(Cl)cc2)Cc2ccc([N+](=O)[O-])s2)C1 (stereo not given),inactive,–
CNc1ccc(C(=O)Oc2cc(ON[N+](=O)N(C)C)c([N+](=O)[O-])cc2C#N)cc1,inactive,–

SMILES,outcome,AC50
CC(C)(C)OC(=O)N[C@H]1CCCCC/C=C\[C@@H]2C[C@@]2(C(=O)NS(=O)(=O)C2CC2)NC(=O)[C@@H]2C[C@@H](OC(=O)N3Cc4cccc(F)c4C3)CN2C1=O,inactive,–
CC(=O)N1CCN(c2ccc(OCc3nn(C)c(C)c3-c3cccc4c(CCCOc5cccc6ccccc56)c(C(=O)O)n(Cc5cccnc5)c34)cc2)CC1,–,1660 nM (active)
O=C(NNC(=O)c1ccc(CNS(=O)(=O)c2ccc(F)c(Cl)c2)cc1)c1ccccc1,inactive,–
CC1COC2(CCN(c3nc(=O)c4cc(C(F)(F)F)cc([N+](=O)[O-])c4s3)CC2)O1 (stereo not given),inactive,–
Cc1nnc(C(C)C)n1C1C[C@H]2CC[C@@H](C1)N2CC[C@H](NC(=O)C1CCC(F)(F)CC1)c1ccccc1 (stereo not given in full),inactive,–
C=C1C[C@@]2(O)O[C@@]3(C[C@H]2C(C)C)[C@@H](C)CC[C@@H]13,inactive,–
CCCCCCCCCCCCCC(=O)N[C@H](CO)[C@H](O)c1ccc([N+](=O)[O-])cc1,–,2960 nM (active)
C[C@H](NCc1ccc2c(c1)nc(NC(=O)c1ccc(-c3cn[nH]c3)s1)n2CCc1ccccc1)C(C)(C)C,–,1050 nM (active)
C[C@H](NCc1ccc(OCc2cccc(F)c2)cc1)C(N)=O,–,4690 nM (active)
CO/N=C(/C(=O)N[C@@H]1C(=O)N2C(C(=O)O)=C(Cn3ccc(=N)n3CCO)CS[C@H]12)c1csc(N)n1,inactive,–
C[C@]12CC[C@H](O)CC1=CCC1C2CC[C@]2(C)C(n3cnc4ccccc43)=CCC12 (stereo not given in full),inactive,–
c1nc2nc(Nc3ccc(N4CCOCC4)cc3)nc(NC3CCCCC3)c2[nH]1,–,16600 nM (active)
Cc1ccnc(NS(=O)(=O)c2ccc(NC(=O)Nc3ccc(S(=O)(=O)Nc4nccc(C)n4)cc3)cc2)n1,–,2640 nM (active)
OC[C@H]1O[C@@H](OCCc2ccc(O)cc2)[C@H](O)[C@@H](O)[C@@H]1O,inactive,–
CN(C)CCCNC(=O)c1ccc(-c2cc(O)c3ncccc3c2)cc1,inactive,–
CC(C)(C)COc1ccc(-n2cc(C(=O)O)cn2)cc1C#N,inactive,–
Nc1nc(F)nc2c1ncn2[C@@H]1O[C@H](CO)[C@@H](O)[C@H]1O,–,590 nM (active)
Clc1cccc(-c2nnnn2Cc2cccnc2)c1Cl,inactive,–
CCC(C)CCCCC(=O)N[C@@H](CCN)C(=O)NC(C(=O)N[C@H](CCN)C(=O)N[C@@H]1CCNC(=O)C([C@@H](C)O)NC(=O)[C@@H](CCN)NC(=O)[C@@H](CCN)NC(=O)[C@@H](CC(C)C)NC(=O)[C@H](Cc2ccccc2)NC(=O)[C@H](CCN)NC1=O)[C@@H](C)O (stereo not given in full),inactive,–
CNC(=O)c1ccc(Nc2cc(Nc3ccccc3S(=O)(=O)C(C)C)c3cc[nH]c3n2)nc1,–,14800 nM (active)

# — PubChem BioAssay
